In all, about 310,000 compounds went through this assay and about 1,200 (0.39%) were called active. How the calls were made is not given here. A selection follows. Results with a measured potency or affinity are listed apart.
Target: Large T antigen (Simian virus 40) (UniProt P03070)
Assay: SV40 large T antigen inhibitors, biochemical (AID 1903)
Settings: SV40 large T antigen ATPase/helicase inhibition assay; at 20 µM; stronger effect = higher value

Large T antigen (Simian virus 40), sequence (P03070 whole entry, looked up): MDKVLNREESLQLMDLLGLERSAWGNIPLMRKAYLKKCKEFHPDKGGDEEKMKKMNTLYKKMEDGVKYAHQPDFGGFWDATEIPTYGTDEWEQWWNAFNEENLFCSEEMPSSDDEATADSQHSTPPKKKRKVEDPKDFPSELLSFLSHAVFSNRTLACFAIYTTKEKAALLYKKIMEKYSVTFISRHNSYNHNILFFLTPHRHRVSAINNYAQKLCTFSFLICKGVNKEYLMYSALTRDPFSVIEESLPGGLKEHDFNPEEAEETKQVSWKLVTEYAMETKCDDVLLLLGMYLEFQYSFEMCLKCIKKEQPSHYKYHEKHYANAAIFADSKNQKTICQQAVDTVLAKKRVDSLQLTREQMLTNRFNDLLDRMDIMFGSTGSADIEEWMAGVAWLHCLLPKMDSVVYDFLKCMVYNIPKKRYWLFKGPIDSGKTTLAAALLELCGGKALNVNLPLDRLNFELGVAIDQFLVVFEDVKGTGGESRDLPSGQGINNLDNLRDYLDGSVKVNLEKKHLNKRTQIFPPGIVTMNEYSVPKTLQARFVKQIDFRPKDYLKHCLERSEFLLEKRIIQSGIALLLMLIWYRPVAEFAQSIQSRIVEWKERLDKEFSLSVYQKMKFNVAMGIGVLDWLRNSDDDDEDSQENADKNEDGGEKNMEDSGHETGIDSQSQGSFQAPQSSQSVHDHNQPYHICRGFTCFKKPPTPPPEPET

inhibition, inactive:
O=C(/C=C/c1ccc(Cl)cc1)c1ccc([N+](=O)[O-])o1 34.3%
Cc1ccc(/C=C/C(=O)c2ccc([N+](=O)[O-])o2)cc1 24.6%
Cc1cccc(/C=C/C(=O)c2ccc([N+](=O)[O-])o2)c1 27.2%
COc1ccc(/C=C/C(=O)c2ccc([N+](=O)[O-])o2)cc1 2.57%
Cc1cccc(NC(=O)c2ccc([N+](=O)[O-])o2)c1C -1.78%
COc1ccc(/C=C/C(=O)c2ccc([N+](=O)[O-])o2)cc1OC 17.4%
CC(=O)CC1(C)OC(N)=C(C#N)C1(C#N)C#N (stereo unspecified) 5.62%
N#Cc1ccc(C(=O)Nc2cc(-c3ccccc3)nn2-c2ccccc2)cc1 2.51%
Cc1cc(-c2sccc2C)nc(-n2cccc2)n1 1.14%
O=C1Nc2ccccc2Nc2ccccc21 0.33%
Cc1ccc(N=C2CCCCCN2C)c(C#N)c1 15.4%
CCN(CC)CCC(=O)N1c2ccccc2CCc2ccc(NC(=O)OC)cc21 6.36%
COC(=O)/C(=C\Nc1ccc(Cl)cc1Cl)NC(=O)c1ccc(Cl)cc1Cl 6.46%
COc1ccc(/C=C2/SC(=S)N(n3c(C)ccc3C)C2=O)cc1 12.7%
O=C(CSc1cccc2cccnc12)N/N=C/c1cccc(O)c1 3.2%
O=C(N/N=C/c1ccccc1Br)c1ccc(CSc2cccc3cccnc23)cc1 8.68%
COc1ccc(/C=N/NC(=O)COc2cccc3cccnc23)cc1OC 16.2%
O=C(CSc1cccc2cccnc12)N/N=C/c1ccc(F)cc1 5.35%
O=C(CSc1cccc2cccnc12)N/N=C/c1ccncc1 13.8%
COc1cccc(/C=N/NC(=O)CSc2cccc3cccnc23)c1 14.4%
O=C(COc1cccc2cccnc12)N/N=C/c1ccccc1O 0.79%
NNC(=O)c1ccc(CSc2cccc3cccnc23)cc1 8.28%
COc1ccc(NC(=O)CN(C)C(=O)Cc2ccc3c(c2)OCCO3)cc1 4.23%
CSCC(=O)N1CCc2ccc(NC(=O)c3ccccc3Cl)cc2C1 3.34%
COc1ccccc1NC(=O)CCS(=O)(=O)c1cc2c(cc1Cl)NC(=O)CO2 -2.36%
Cn1nc(C(=O)NC2=NCCS2)ccc1=O 16.5%
CC1(C)CC(NC(=O)COc2ccc3ccccc3c2)CC(C)(C)N1 12.2%
COc1ccc(NC(=O)CSc2nc3sc(C)cc3c(=O)n2C)cc1 8.62%
CC(CC(=O)NC(C)c1ccc2c(c1)OCCO2)c1ccccc1 (stereo unspecified) 7.67%
O=S(=O)(c1ccccc1OC(F)(F)F)N1CCN(c2ccnc3cc(Cl)ccc23)CC1 4.46%
Cc1nc(=O)c(-c2ccccc2)c(C)n1Cc1ccccc1 1.9%
O=C(COc1ccccc1[N+](=O)[O-])N/N=C/c1ccncc1 25.8%
O=C(COc1ccccc1[N+](=O)[O-])N/N=C/c1ccc(O)c([N+](=O)[O-])c1 7.71%
Cc1cc2c(Nc3cccc(O)c3)ncnc2s1 26.2%
Cc1cc2c(Nc3ccccc3)ncnc2s1 -2.89%
CCc1cc2c(NCc3ccccc3)nc(C)nc2s1 17.6%
CCc1cc2c(Nc3ccccc3O)nc(C)nc2s1 9.83%
O=C(OCc1nnc(-c2ccccc2)o1)c1ccc(CO)cc1 3.3%
CCO[C@H]1OC(C(=O)NCc2nc3ccccc3[nH]2)=C[C@@H](c2ccccc2)[C@@H]1CCCO 1.96%
COc1ccc(C(=O)OCC(=O)c2c(N)n(C)c(=O)n(C)c2=O)cc1OC -4.08%
CCOc1ccc(C(=O)OCC(=O)c2c(N)n(C)c(=O)n(C)c2=O)cc1OCC 1.22%
O=C(NC(=S)Nc1ccc(S(=O)(=O)N2CCCCC2)cc1)c1ccc(Cl)cc1 1.56%
COC(=O)c1ccc(CN2C(=O)c3ccccc3C2=O)o1 10.1%
CSc1nc(-c2ccccc2)nc(NC(=O)c2ccccc2)c1C(C)=O 5.31%
COC(=O)C1=C[C@@H](C(=O)OC)[C@@H]2C3=C(C(=O)[C@]2(CC(C)C)NC(=O)c2ccccc2)[C@H](C)n2c(=O)n(-c4ccccc4)c(=O)n2[C@@H]3C1 19.3%
C/C(=N\NC(=O)c1nnn(-c2nonc2N)c1-c1cccs1)c1cccnc1 -7.39%
CN1C(=O)N(C)c2cccc3cccc1c23 21.8%
CC1N(C)c2cccc3cccc(c23)N1C 32.1%
OC(COCc1ccc2c(c1)OCO2)CN1CCCCC1 (stereo unspecified) 4.66%
COc1ccc(S(=O)(=O)NNC(=O)Cc2csc(C)n2)cc1[N+](=O)[O-] 10.2%
CCN1CCN(c2cc(C)c3cc(NC(=O)Cc4ccc(OC)c(OC)c4)ccc3n2)CC1 2.02%
CC1C(=O)OC(c2ccc(Br)cc2)C(C)(C)C1=O (stereo unspecified) 29.1%
CCOc1ccc2c(c1)C(c1ccccc1)=NNC(c1ccccc1)=N2 4.86%
CCN(CC)c1ccc(NC(=O)CSc2nc(C)cc(=O)[nH]2)cc1 35.5%
CCc1nc(SCC(=O)Nc2ccc(N(C)C)cc2)c2ccccc2n1 18.1%
Cc1cc(C)n2c(SCC(=O)Nc3ccc(F)cc3)nnc2n1 8.2%
CC(C)c1ccc(NC(=O)CSc2nc3c(c(=O)[nH]2)CCC3)cc1 10.4%
Cc1cc(C)c2c(=O)[nH]c(SCC(=O)Nc3ccc(N(C)C)cc3)nc2n1 31.4%
CC(=O)Nc1ccc(NC(=O)CSc2nc3nc(C)cc(C)c3c(=O)[nH]2)cc1 9.68%
O=C(CSc1nc2c(c(=O)[nH]1)CCC2)Nc1ccc(F)cc1 22%
CCN(c1ccc(NC(=O)CSc2nnc3nc(C)cc(C)n23)cc1)C(C)C 36%

Reference: PubChem BioAssay AID1903 (Southern Research Specialized Biocontainment Screening …, 2009)
